ChEMBL document CHEMBL3988442, “University of Dundee, Small-Polar-MMV Screening Library” (2021)
Screen size: about 69,000 compounds; about 1,000 (1.4%) showed an effect of 50% or more. Shown is part of a subset that was picked to be rich in strong results.

System: Leishmania donovani
Assay: Leishmania intramacrophage assay
Format: functional, organism-based
Design: scale not given: in the data most compounds retested in dose-response had high values

Structure (SMILES): Cc1ncoc1C(=O)N1CCOC(CCCC(C)C)C1 (stereo unspecified)
- Percent Effect (30.3 µM, […]): -28.53%

Structure (SMILES): CCC(N)C(=O)N1CCC(OCc2ccc(Cl)c(Cl)c2)CC1.Cl (stereo unspecified)
- Percent Effect (30.3 µM, […]): 81.5%

Structure (SMILES): CN(Cc1ccsc1)C(=O)c1nc(N2CCCCC2)ncc1Cl
- Percent Effect (30.3 µM, […]): 60.89%

Structure (SMILES): CC(C)(C)CCS(=O)(=O)NCCc1csc(N2CCCC2)n1
- Percent Effect (30.3 µM, […]): 30.66%

Structure (SMILES): O=C(O)C(F)(F)F.O=S(=O)(c1ccccc1)N1CCC2(CCCN2Cc2cccc(Cl)c2)C1 (stereo unspecified)
- Percent Effect (30.3 µM, […]): 27.63%

Structure (SMILES): COCCN1CCC(Nc2ccc(C#N)cc2F)CC1
- Percent Effect (30.3 µM, […]): 26.49%

Structure (SMILES): CCCc1cc(CNC2CCN(c3nc4ccccc4s3)CC2)on1
- Percent Effect (30.3 µM, […]): 35.92%

Structure (SMILES): Cc1csc2c(N3CCC(NCCCC4CCOC4)CC3)ncnc12 (stereo unspecified)
- Percent Effect (30.3 µM, […]): 10.77%

Structure (SMILES): Cc1cc(C(=O)N2CCCC2c2nnc3n2CCCCC3)on1 (stereo unspecified)
- Percent Effect (30.3 µM, […]): 34.8%

Structure (SMILES): Cc1cc(=O)[nH]c(-n2nc(C)c(CCC(=O)NCC(C)C)c2C)n1
- Percent Effect (30.3 µM, […]): 15.57%

Structure (SMILES): CCc1nc(N)sc1C(=O)N1CCCC(CCc2ccccc2C)C1 (stereo unspecified)
- Percent Effect (30 µM, 30.03 µM): 59.23%

Structure (SMILES): COc1ccc(C(CNS(=O)(=O)c2cn(C)nc2C)N2CCCC2)cc1.Cl (stereo unspecified)
- Percent Effect (30.3 µM, […]): 23.75%

Structure (SMILES): CC(NCc1ccc(OCC(N)=O)cc1)c1ccc(Cl)cc1.Cl (stereo unspecified)
- Percent Effect (30.3 µM, […]): 32.34%

Structure (SMILES): O=C(O)C(F)(F)F.O=C(c1cccc(Cl)c1)N1CC[C@H]2[C@H]1CCN2CC1CC1
- Percent Effect (30.3 µM, […]): 23.02%

Structure (SMILES): Cc1cc(=O)[nH]c(-n2nc(C)c(CCC(=O)Nc3nc(C)cs3)c2C)n1
- Percent Effect (30.3 µM, […]): 59.04%

Structure (SMILES): Cn1cncc1CN1CCCC1c1cncc(Oc2ccc(Cl)cc2)n1 (stereo unspecified)
- Percent Effect (30.3 µM, […]): 60.52%

Structure (SMILES): Cc1[nH]c2c(F)cccc2c1CC(=O)N1CCCC(N)CC1 (stereo unspecified)
- Percent Effect (30.3 µM, […]): -7.725%

Structure (SMILES): Cc1csc(CN2CCC[C@]3(C[C@@H](OCC4CC4)CO3)C2)n1.O=C(O)C(F)(F)F
- Percent Effect (30.3 µM, […]): 2.266%

Structure (SMILES): c1ccc(OCCNCc2cccs2)nc1
- Percent Effect (30.3 µM, […]): 46.82%

Structure (SMILES): COCCC1(CNC(=O)NCC2CN(C)CCN2C)CCC1 (stereo unspecified)
- Percent Effect (30.3 µM, […]): 8.791%

Structure (SMILES): Cc1ccc(CN2CCc3nc(C(C)C)nc(O)c3CC2)s1
- Percent Effect (30.3 µM, […]): 14.32%

Structure (SMILES): CC(C)c1noc(-c2ccc(NCC3CCCOC3)nc2)n1 (stereo unspecified)
- Percent Effect (30.3 µM, […]): 22.02%

Structure (SMILES): CSCCC(=O)NCc1cc2n(n1)CCCN(C1CCCCC1)C2
- Percent Effect (30.3 µM, […]): -17.68%

Structure (SMILES): COc1ccccc1NCC(=O)NCc1scnc1C
- Percent Effect (30.3 µM, […]): 29.29%

Structure (SMILES): Cc1ccoc1C(=O)NCCS(=O)(=O)N1CCSCC1
- Percent Effect (30.3 µM, […]): 62.05%

Structure (SMILES): Cc1nc(S(=O)(=O)N2CCC3(CCCCC3)C2)cn1C
- Percent Effect (30.3 µM, […]): -11.17%

Structure (SMILES): OC(CNc1nc(C2CCCC2)nc2c1CCNCC2)C(F)(F)F (stereo unspecified)
- Percent Effect (30.3 µM, […]): 100.7%

Structure (SMILES): Cl.c1cc(CC2CCCNC2)nc(NCCc2cnccn2)c1 (stereo unspecified)
- Percent Effect (30.3 µM, […]): 2.895%

Structure (SMILES): O=C(O)C(F)(F)F.O=C([C@H]1COC[C@H]2CN(c3ncc(F)cn3)C[C@H]21)N1CCOCC1
- Percent Effect (30.3 µM, […]): 11.96%

Structure (SMILES): CCc1nc2c(NCC3COc4c(cccc4OC)C3)ncnc2o1 (stereo unspecified)
- Percent Effect (30.3 µM, […]): 45.88%

Structure (SMILES): Cc1nc(-c2cccc(N3CCC(N[C@@H]4CCOC4)CC3)c2)cs1
- Percent Effect (30.3 µM, […]): -5.486%

Structure (SMILES): O=C(O)C1CN(c2cncc(Cc3ccccc3F)n2)C1
- Percent Effect (30.3 µM, […]): 17.92%

Structure (SMILES): CN(C)c1cc(CNC(=O)c2ccc(F)cc2F)ccn1
- Percent Effect (30 µM, 30.03 µM): 42.64%

Structure (SMILES): COC(C)(C)CC(C)NCc1cc(-c2ccco2)on1 (stereo unspecified)
- Percent Effect (30.3 µM, […]): -19.81%

Structure (SMILES): FC1(F)CCN(Cc2cccnc2)CC12CCN(c1ccccn1)C2.O=C(O)C(F)(F)F.O=C(O)C(F)(F)F.O=C(O)C(F)(F)F (stereo unspecified)
- Percent Effect (30 µM, 30.03 µM): 38.27%

Structure (SMILES): COc1ccc(CN2C[C@@H](CN(C)C)[C@@H](CO)C2)cc1CN1CCCC1
- Percent Effect (30.3 µM, […]): 7.971%

Structure (SMILES): CNC(=O)[C@@]12CCO[C@@H]1CCN(S(=O)(=O)c1cccnc1)C2.O=C(O)C(F)(F)F
- Percent Effect (30 µM, 30.03 µM): -13.7%

Structure (SMILES): CC(C1CC1)N(C(=O)CNc1ccc(C#N)cc1)C1CC1 (stereo unspecified)
- Percent Effect (30.3 µM, […]): 26.89%

Structure (SMILES): Cc1cc(C)cc(OCn2ccc(C(=O)O)n2)c1
- Percent Effect (30.3 µM, […]): 36.81%

Structure (SMILES): COc1ccc(CN2C[C@@H](CN(C)C)[C@@H](CO)C2)cc1OC
- Percent Effect (30.3 µM, […]): 51.5%

Structure (SMILES): Cc1ccsc1CN1CC2(CCN(C(=O)C3CC3)CC2)CC1C(=O)O (stereo unspecified)
- Percent Effect (30.3 µM, […]): 49%

Structure (SMILES): CCn1ncc(-c2cc(C(F)(F)F)nc(N3CCC(N)CC3)n2)c1C
- Percent Effect (30.3 µM, […]): 100.6%

Structure (SMILES): CCC(OC)C(=O)NCc1cc2n(n1)CCCN(C1CCCCC1)C2 (stereo unspecified)
- Percent Effect (30.3 µM, […]): 1.469%

Structure (SMILES): OCc1c(Cl)ncn1-c1ccc(F)cc1
- Percent Effect (30.3 µM, […]): 25.45%

Structure (SMILES): CC(C)SCC(=O)NCc1cc2n(n1)CCCN(C1CCCCC1)C2
- Percent Effect (30.3 µM, […]): 64.6%

Structure (SMILES): CCS(=O)(=O)N1CCCC2(CCCN2Cc2cccc(F)c2)C1.O=C(O)C(F)(F)F (stereo unspecified)
- Percent Effect (30.3 µM, […]): 12.48%

Structure (SMILES): Cc1nn(C)c(C)c1CN1CCCC1c1nccc(CN(C)C)n1 (stereo unspecified)
- Percent Effect (30.3 µM, […]): 3.97%

Structure (SMILES): Nc1cc(N2CCCC(COc3ccc(F)cc3)C2)ncn1 (stereo unspecified)
- Percent Effect (30.3 µM, […]): 1.04%

Structure (SMILES): CCOC(=O)CNC(=O)c1cc2n(n1)CCCO2
- Percent Effect (30.3 µM, […]): 10.49%

Structure (SMILES): O=C(O)C(F)(F)F.O=C(c1cccc(Cl)c1)N1CC[C@H]2[C@H]1CCN2CC1CCOCC1
- Percent Effect (30 µM, 30.03 µM): 39.19%

Structure (SMILES): CC(Nc1ncnc2c1CCNCC2)c1nc2c(s1)CCCC2 (stereo unspecified)
- Percent Effect (30.3 µM, […]): 11.97%
